An excerpt weighted towards active compounds, which were near 1.2% of everything screened.
BRCA1 expr up – BRCA1 expression activation. MCF7-BRCA1-FFLuc reporter, luminescence, 48 h; response scale: scaled: vehicle 0%, 10 µM genistein 100%. Potency, µM (doses to about 46.1 µM), inactives show at the highest dose activation, actives largely listed as activators. 1.1% of 380,000 active; note: potency is the fitted concentration of half-maximal effect; nearly all actives have a fitted effect of over 80% in size
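Luminescence from a BRCA1-driven firefly luciferase in MCF7 cells was read after 48 h compound exposure at 37 C. Data normalized against DMSO and a 10microM genistein activation control, then curve-fitted across the titration.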
TSHR antag – antagonists of human thyroid stimulating hormone receptor; activity change, negative = inhibition, % at 11.5 µM; TSHR-expressing cells, TSH-stimulated cAMP HTRF, 2 h; hits give low values; AID 504810; 0.2% of 330,000 active; P16473;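 active = activity change below a set negative limit, meaning inhibition stronger than a set level, cut at about -70% in these data; inconclusive = activity change between two set negative limits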; note: % is set by controls: 0 for no effect and ±100 for the full control effect
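Read-out is FRET at 665 nm (cryptate excitation 337 nm) from a cryptate-tagged anti-cAMP antibody, competed by cell cAMP against cAMP-d2. Compounds are tested on freshly harvested TSHR cells challenged with 4nM TSH (EC80) for 2 hours at 37 deg C.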
S-ASM inh – inhibitors of human secretory acid sphingomyelinase; 0.006% of 340,000 active; P17405; Potency, µM (doses to about 57.5 µM), for the others: at the highest dose activity change, negative = inhibition, usual class: inhibitors; placental ASM, HMU-PC fluorogenic substrate, 60 min; note: potency is the fitted concentration of half-maximal effect
Target sequence (P17405 47-631 limits assumed): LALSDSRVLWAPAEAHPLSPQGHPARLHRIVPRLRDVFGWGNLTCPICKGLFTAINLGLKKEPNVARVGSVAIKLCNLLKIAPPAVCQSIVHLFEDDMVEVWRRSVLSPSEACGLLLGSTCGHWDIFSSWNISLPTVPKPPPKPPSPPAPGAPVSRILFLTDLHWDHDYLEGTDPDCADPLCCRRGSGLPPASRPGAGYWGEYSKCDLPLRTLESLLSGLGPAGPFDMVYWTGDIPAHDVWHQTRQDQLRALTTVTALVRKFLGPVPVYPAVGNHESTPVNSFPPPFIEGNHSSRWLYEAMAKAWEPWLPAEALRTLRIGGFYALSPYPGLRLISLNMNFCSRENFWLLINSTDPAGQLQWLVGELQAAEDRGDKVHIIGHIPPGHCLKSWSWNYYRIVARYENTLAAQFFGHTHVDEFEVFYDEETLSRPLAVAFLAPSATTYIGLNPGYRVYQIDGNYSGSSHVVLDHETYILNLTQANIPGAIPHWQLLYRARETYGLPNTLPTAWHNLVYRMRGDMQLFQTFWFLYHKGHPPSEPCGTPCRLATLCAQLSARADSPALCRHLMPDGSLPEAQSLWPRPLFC
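HMU-PC0 cleavage (9 uM final) by human placental ASM, 60 min at 37 °C following 10 min compound exposure at RT; stopped at pH 10, fluorescence Ex 386/Em 447 nm.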
PTAP TSG101 blk – blocks PTAP/TSG101 interaction to inhibit HIV-1 budding | Q99816 | Fluorescence polarization, FITC-PTAP peptide / Tsg101 binding | Potency, µM (highest dose often 115 µM), for inactives: at the top dose activity change, negative = inhibition, usual class: inhibitors | 340,000 tested, under 10 active | AID 493005; active = well fitted inhibition curve with a large enough effect in the main read-out, with a control signal flat, not every such curve was filed as active; inconclusive = small, poorly fitted or top-dose-only effect, or effect the other way, or a change in a side signal; inactive = no such curve, though single readings can be large or run the other way; note: potency is the fitted concentration of half-maximal effect; % of control where 0% means no effect
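Steps: Tsg101 binding domain dispensed (10 uM final), compounds pinned in DMSO, FITC-labeled PTAP-motif peptide added (50 nM final); after 20 min binding at room temperature, polarization measured.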
Anesthetic bind – binds horse apoferritin like a general anesthetic; P02791; apoferritin/1-aminoanthracene competitive binding, fluorescence; Potency, µM (titrated, usually from 77.5 µM), inactives show at the highest dose activity change, negative = displacement, most hits filed as inhibitors; 0.074% of 350,000 active; note: potency is the fitted concentration of half-maximal effect; % is set by controls: 0 for no effect and ±100 for the full control effect; nearly all actives have a fitted effect of over 20% in size
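Probe: 1-aminoanthracene (50% saturated, PBS). Protein: horse-spleen apoferritin, 10 uM. Incubation: 10 min, room temperature. Detection: 380 nm excitation, 535 nm emission. Analysis: normalized response, four-parameter Hill.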
Starred values were filed as active, the others as inactive; ? = inconclusive; . = no result given. Unless noted, calls come from the whole dose curve; as a rule, active = well fitted curve in the direction sought with a large enough effect; inconclusive = small, poorly fitted or top-dose-only effect, or another doubt; inactive = no such curve, though single readings can be large; an effect the other way counts as inactive or inconclusive.

SMILES | BRCA1 expr up | TSHR antag | S-ASM inh | PTAP TSG101 blk | Anesthetic bind
OC(Cc1ccc2ccccc2n1)c1ccccc1 (stereo not given) | 54% | . | . | . | .
O=C(Nc1sc2c(c1C(=O)O)CCCCC2)c1ccccc1 | -15% | -35 | 12% | -6% | 0%
COc1ccc(C(=O)Nc2ncnc3nc[nH]c23)cc1 | 5% | . | . | . | .
COC(=O)c1c(C)[nH]c(C(=O)OCc2ccc(F)cc2)c1C | 4.5µM* | 2 | -3% | -1% | -9%
O=C(/C=C/c1ccco1)NCCc1ccccc1 | 6.3µM* | 4 | -2% | -4% | -15%
S=C(Nc1ccc2c(c1)OCO2)N1CCN(Cc2ccco2)CC1 | 3.5µM* | 2 | 1% | -3% | 4%
O=C(O)CCCNC(=O)/C=C/c1ccco1 | -34% | -9 | 8% | -3% | 2%
O=C(COc1cccnc1[N+](=O)[O-])Nc1cc(Cl)ccc1Cl | 11µM* | 11 | 7% | -1% | .
COc1cc(NC(=O)C(C)C)ccc1NC(=O)c1cc2ccccc2o1 | 8.9µM* | -9 | 21% | -2% | 70%
O=C(N/N=C/c1cc([N+](=O)[O-])ccc1O)c1ccc(COc2ccc3c(c2)CCC3)o1 | -27% | -48 | -13% | -1% | -5%
CC1SCC(=NOCc2ccccc2)CS1 (stereo not given) | ? | -70* | -2% | -2% | -10%
CN(C)c1ccc(C#Cc2ccc3cc(CCCO)oc(=O)c3c2)cc1 | 3.2µM* | -14 | 279% | -6% | .
O=C(COC(=O)C(O)c1ccccc1)NC12CC3CC(CC(C3)C1)C2 (stereo not given) | -16% | -6 | -1% | -8% | 11µM*
CC1CCCCN1C(=O)CSc1nnc(-c2ccco2)o1 (stereo not given) | 3.2µM* | 2 | 0% | 1% | -4%
C[C@H](NC(=O)Cc1cc(F)cc(F)c1)C(=O)N[C@@H](C(=O)OC(C)(C)C)c1ccccc1 | . | . | . | . | 0%
COc1cccc2cc(C(=O)Nc3ccc(C)cc3)c(=O)oc12 | . | . | . | . | -6%
COc1ccc(C#Cc2c[nH]c(=O)c3cncnc23)cc1OC | 23% | . | . | . | .
Oc1cc2cc(-c3csc(-c4ccc(F)cc4)n3)ccc2[nH]1 | 25% | . | . | . | .
Cc1ccc(SCc2ccc(C(=O)Nc3nccs3)o2)cc1 | ? | -25 | ? | 4% | ?
COC(=O)C1C(=O)c2c([nH]c(C(=O)OC3CCCCC3)c2C)CC1C (stereo not given) | 5µM* | -5 | 0% | -4% | -2%
COc1ccc(-c2csc(N3CCOCC3)n2)cc1OC | 14µM* | 5 | -2% | -5% | ?
CC1CCC/C(=C(\C#N)c2nc(-c3cc4ccccc4oc3=O)cs2)C1 (stereo not given) | 3.2µM* | 10 | 55% | 1% | -18%
CC(C)(C)Cc1nnc(NC(=O)c2ccc([N+](=O)[O-])cc2)s1 | 5.6µM* | -6 | -1% | -3% | -4%
C/C(=N\NC(=O)c1ccccc1)c1cccc(Br)c1 | 10µM* | 8 | 0% | -7% | -7%
C=C[C@@]1(C)CC[C@H]2C(=CC[C@@H]3[C@]2(C)CCC[C@@]3(C)C(=O)O)C1 | . | . | . | . | 7%
SMILES | BRCA1 expr up | TSHR antag | S-ASM inh | PTAP TSG101 blk | Anesthetic bind
CCc1nnc(NC(=O)c2ccc(COc3ccccc3)o2)s1 | 1% | -14 | -1% | -6% | -9%
CC(C)NC(=O)c1cc(-c2ccc(Br)cc2)on1 | ? | 8 | 1% | -4% | -14%
O=c1oc2ccccc2cc1-c1cn2cc(Cc3ccc(F)cc3)sc2n1 | 20% | . | . | . | -11%
Cc1ccc(S(=O)(=O)NCC(=O)N2CCc3ccccc3C2)cc1 | -30% | -8 | 3% | 2% | -9%
CCN1C(=O)CC(N2CCN(c3ccc(C(=O)c4ccccc4)cc3)CC2)C1=O (stereo not given) | 11µM* | . | -2% | 6% | ?
O=[N+]([O-])c1ccc(/C=C/c2ccncc2)cc1 | 10µM* | -8 | 1% | -2% | 7%
NCC(=O)N[C@@H](CCCN=C(N)N)C(=O)NCC(=O)N[C@@H](CC(=O)O)C(=O)N[C@@H](CO)C(=O)O | . | . | . | . | 5%
